Assay results published in PubChem BioAssay (EPA / NIEHS).
Values joined by “and” are separate entries in the source; they are usually repeats but may differ in a detail not shown here. Identical values can stand only once. Records with an inconclusive call do not appear. The source holds several records for some structures; these can differ, active in one and inactive in another. Active and inactive are the calls of the source. How the source made its calls, unless noted: active means hit-call score of the fitted dose curve at least 0.9, where 1 is the maximum; inactive means score below 0.9.

Key:
[1] = read-out: E-selectin (Homo sapiens) (UniProt P16581); assay: BSK_SAg_Eselectin: BioMAP Diversity Plus: SAg Assay for Eselectin Biomarker Activity (AID 2283091); details: primary human HUVEC with PBMC; actives raise or lower the signal
Summary of the method: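 Human umbilical vein endothelial cells co-cultured with peripheral blood mononuclear cells, SAg system. E-selectin is measured by ELISA 24 h after dosing and fitted bidirectionally against DMSO. Cytotoxicity is checked by SRB staining of parallel cultures.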

[2] = read-out: Monokine induced gamma interferon (MIG), CXCL9 (gene 4283); assay: BSK_SAg_MIG: BioMAP Diversity Plus: SAg Assay for Monokine induced gamma interferon (MIG) Biomarker Activity (AID 2283092); details: primary human HUVEC with PBMC; actives raise or lower the signal
Summary of the method: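 Values reflect bidirectional fitting of ELISA-measured MIG against DMSO vehicle, taken 24 h after dosing of a co-culture of human umbilical vein endothelial cells and peripheral blood mononuclear cells.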

[3] = BSK_SAg_PBMCCytotoxicity: PBMC Cytotoxicity Assessment in the BioMAP Diversity Plus: SAg Assay (AID 2283093); details: primary human HUVEC with PBMC;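 further: PBMC viability measured as Alamar Blue reduction fluorescence at 546/580 nm; fitted both ways against DMSO so a hit may be loss or gain of signal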;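 on AC50: PBMC superantigen activated with SEB plus TSST-1 one hour after compound addition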
Summary of the method: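 Human umbilical vein endothelial cells co-cultured with PBMC; PBMC (75,000/well) pre-treated with compound 1 h, then activated with SEB and TSST-1 (20 ng/mL final each) for 90 h. Alamar Blue added 6 h, fluorescence 546/580 nm; bidirectional fit versus DMSO.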

[4] = BSK_SAg_Proliferation: Cell Proliferation Assessment in the BioMAP Diversity Plus: SAg Assay (AID 2283095); details: primary human HUVEC with PBMC;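 further: relative cell number as total protein by SRB absorbance in sub-confluent culture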
Summary of the method: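 Cells (endothelium plus PBMC, human primary) were dosed with chemical, cultured 96 h, fixed in 10% TCA and stained with 0.1% SRB. Absorbance at 560 nm gave relative protein, fitted bidirectionally relative to DMSO.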

[5] = BSK_SAg_SRB: Viability Assessment in the BioMAP Diversity Plus: SAg Assay (AID 2283096); details: primary human HUVEC with PBMC;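 further: cells read one day after compound addition; hits may be either gain or loss of signal compared with DMSO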
Summary of the method: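 Endothelial/PBMC primary human co-culture; compound 24 h; fix 10% TCA, stain 0.1% SRB, A560; protein content as cytotoxicity proxy; bidirectional curve fit, DMSO = baseline.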

[6] = biological target: human CYP19A1, CYP19A1 (gene 1588) (UniProt P11511); assay: NVS_ADME_hCYP19A1: NovaScreen (NVS) CYP450-related Enzyme Activity (ADME) Assay for human CYP19A1 (AID 2283098; active means hit-call score of the fitted dose curve at least 0.9, where 1 is the maximum;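 on AC50: potency for inhibitors seen as loss of fluorescent enzyme signal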)
Summary of the method: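 Cell-free enzyme assay with recombinant protein and a specific fluorogenic substrate, read by fluorescence intensity 0.5 h after dosing. Primary screen ran in duplicate at 10 uM; actives were retested in concentration series. Loss of signal versus acetonitrile baseline.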

[7] = biological target: human CYP1A1, CYP1A1 (gene 1543) (UniProt P04798); assay: NVS_ADME_hCYP1A1: NovaScreen (NVS) CYP450-related Enzyme Activity (ADME) Assay for human CYP1A1 (AID 2283100; active means hit-call score of the fitted dose curve at least 0.9, where 1 is the maximum)
Summary of the method: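 Recombinant CYP1A1 with a fluorogenic substrate, cell-free, read 1 h after dosing; acetonitrile as negative control. Single-concentration screen at 10 uM in duplicate, then concentration-response up to 20 uM for chemicals meeting ~30% inhibition threshold.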

[8] = biological target: human CYP1A2, CYP1A2 (gene 1544) (UniProt P05177); assay: NVS_ADME_hCYP1A2: NovaScreen (NVS) CYP450-related Enzyme Activity (ADME) Assay for human CYP1A2 (AID 2283102; active means hit-call score of the fitted dose curve at least 0.9, where 1 is the maximum)
Summary of the method: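 Recombinant human CYP1A2 from insect cells, cell-free, fluorogenic substrate; read 0.5 h after dosing with loss of fluorescence signal indicating inhibition. Primary screen in duplicate at 10 uM, acetonitrile as negative control.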

[9] = biological target: human CYP2B6, CYP2B6 (gene 1555) (UniProt P20813); assay: NVS_ADME_hCYP2B6: NovaScreen (NVS) CYP450-related Enzyme Activity (ADME) Assay for human CYP2B6 (AID 2283101; active means hit-call score of the fitted dose curve at least 0.9, where 1 is the maximum)
Summary of the method: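 Compounds were first screened in duplicate at 10 uM against recombinant enzyme, with the fluorescent product measured after 1 hour. Active compounds were retested over a concentration series. Loss of fluorescence versus acetonitrile control was scored as reduced enzyme activity.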

Measured: AC50

Chain of human CYP19A1, CYP19A1 (gene 1588) (P11511 whole entry, looked up): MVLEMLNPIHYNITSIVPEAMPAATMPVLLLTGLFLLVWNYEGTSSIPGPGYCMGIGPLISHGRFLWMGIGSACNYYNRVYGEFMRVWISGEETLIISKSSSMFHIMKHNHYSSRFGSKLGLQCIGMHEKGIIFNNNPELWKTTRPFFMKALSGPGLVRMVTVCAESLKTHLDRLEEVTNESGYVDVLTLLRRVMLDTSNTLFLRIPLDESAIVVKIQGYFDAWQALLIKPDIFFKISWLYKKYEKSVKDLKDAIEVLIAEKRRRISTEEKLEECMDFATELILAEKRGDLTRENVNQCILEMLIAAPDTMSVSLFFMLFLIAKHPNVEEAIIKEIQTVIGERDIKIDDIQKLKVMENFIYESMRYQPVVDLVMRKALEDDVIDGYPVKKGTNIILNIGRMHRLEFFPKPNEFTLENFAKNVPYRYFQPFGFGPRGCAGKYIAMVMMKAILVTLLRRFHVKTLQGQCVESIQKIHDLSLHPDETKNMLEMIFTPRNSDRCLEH
Chain of human CYP1A1, CYP1A1 (gene 1543) (P04798 whole entry, looked up): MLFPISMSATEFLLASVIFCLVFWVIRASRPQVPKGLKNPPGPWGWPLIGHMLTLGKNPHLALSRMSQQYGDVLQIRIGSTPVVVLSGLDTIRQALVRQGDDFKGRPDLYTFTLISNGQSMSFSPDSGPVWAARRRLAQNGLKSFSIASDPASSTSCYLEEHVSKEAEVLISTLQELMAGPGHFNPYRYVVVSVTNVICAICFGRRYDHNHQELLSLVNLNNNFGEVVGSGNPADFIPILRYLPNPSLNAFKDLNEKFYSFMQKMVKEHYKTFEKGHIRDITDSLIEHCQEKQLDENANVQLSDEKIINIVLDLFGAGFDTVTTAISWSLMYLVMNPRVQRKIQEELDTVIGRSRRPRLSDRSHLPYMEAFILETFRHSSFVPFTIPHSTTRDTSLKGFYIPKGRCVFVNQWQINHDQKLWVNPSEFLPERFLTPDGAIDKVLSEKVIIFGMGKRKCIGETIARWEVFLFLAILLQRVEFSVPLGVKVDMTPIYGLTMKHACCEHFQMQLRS
Chain of E-selectin (Homo sapiens) (P16581 whole entry, looked up): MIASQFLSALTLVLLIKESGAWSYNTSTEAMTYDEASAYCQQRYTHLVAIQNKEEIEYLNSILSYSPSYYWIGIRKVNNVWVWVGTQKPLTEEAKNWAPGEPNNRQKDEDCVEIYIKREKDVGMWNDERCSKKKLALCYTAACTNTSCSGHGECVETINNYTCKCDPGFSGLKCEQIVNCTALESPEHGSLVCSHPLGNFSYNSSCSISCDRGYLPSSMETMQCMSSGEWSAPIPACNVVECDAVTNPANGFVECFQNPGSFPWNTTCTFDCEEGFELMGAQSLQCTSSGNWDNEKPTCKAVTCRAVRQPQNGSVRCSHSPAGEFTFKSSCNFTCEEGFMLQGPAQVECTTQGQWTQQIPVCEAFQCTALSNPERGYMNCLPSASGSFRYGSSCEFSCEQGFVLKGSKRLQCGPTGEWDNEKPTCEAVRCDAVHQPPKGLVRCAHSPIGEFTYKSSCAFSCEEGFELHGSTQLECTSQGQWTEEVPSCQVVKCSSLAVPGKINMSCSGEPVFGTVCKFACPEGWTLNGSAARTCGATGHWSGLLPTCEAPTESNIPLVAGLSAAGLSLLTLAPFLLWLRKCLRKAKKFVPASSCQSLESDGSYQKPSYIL
Chain of human CYP2B6, CYP2B6 (gene 1555) (P20813 whole entry, looked up): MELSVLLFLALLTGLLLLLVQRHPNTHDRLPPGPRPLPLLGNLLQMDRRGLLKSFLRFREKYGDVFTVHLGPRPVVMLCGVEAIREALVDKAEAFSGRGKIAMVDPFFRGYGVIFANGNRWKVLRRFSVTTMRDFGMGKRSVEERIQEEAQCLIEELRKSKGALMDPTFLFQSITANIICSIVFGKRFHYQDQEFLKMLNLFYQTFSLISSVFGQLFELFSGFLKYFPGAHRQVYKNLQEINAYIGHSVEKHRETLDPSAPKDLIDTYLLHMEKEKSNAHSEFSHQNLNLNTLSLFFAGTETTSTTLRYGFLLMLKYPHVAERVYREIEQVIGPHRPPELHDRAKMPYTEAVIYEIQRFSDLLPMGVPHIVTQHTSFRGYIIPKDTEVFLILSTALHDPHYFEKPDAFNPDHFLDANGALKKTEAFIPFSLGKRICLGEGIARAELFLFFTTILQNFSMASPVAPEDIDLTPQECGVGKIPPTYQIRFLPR
Chain of human CYP1A2, CYP1A2 (gene 1544) (P05177 whole entry, looked up): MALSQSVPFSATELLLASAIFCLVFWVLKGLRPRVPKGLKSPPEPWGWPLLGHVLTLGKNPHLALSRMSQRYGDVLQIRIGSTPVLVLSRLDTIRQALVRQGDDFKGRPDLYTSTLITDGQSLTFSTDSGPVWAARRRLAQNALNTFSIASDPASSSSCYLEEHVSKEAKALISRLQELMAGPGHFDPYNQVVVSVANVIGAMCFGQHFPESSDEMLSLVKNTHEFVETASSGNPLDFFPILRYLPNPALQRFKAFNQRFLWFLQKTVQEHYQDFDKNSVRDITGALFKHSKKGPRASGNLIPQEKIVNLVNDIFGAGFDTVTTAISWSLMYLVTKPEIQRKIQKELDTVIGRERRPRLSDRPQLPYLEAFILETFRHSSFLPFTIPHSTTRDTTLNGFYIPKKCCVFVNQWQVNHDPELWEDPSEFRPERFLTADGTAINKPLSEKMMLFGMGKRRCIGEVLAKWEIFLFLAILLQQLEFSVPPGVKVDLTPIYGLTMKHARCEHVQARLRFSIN

CC1(C)[C@H](C=C(Cl)Cl)[C@H]1C(=O)OCc1cccc(Oc2ccccc2)c1
inactive: [1] | [2] | [3] | [4] | [5]

O=C(c1ccc(OCCN2CCCCC2)cc1)c1c(-c2ccc(O)cc2)sc2cc(O)ccc12
active: [1] 37.4 µM | [2] 34.7 µM | [3] 26.2 µM | [4] 14.6 µM | [5] 24.1 µM | [6] 4.25 µM [middle of 4 runs] | [7] 6.33 µM

c1ccc2c(c1)-c1ccc3ccc4cccc5cc-2c1c3c45
inactive: [1] | [2] | [3] | [4] | [5]

C=C(C)C(N)=O
inactive: [1] | [2] | [3] | [4] | [5] | [8]

CC(C)(C)c1cccc(O)c1
inactive: [1] | [2] | [3] | [4] | [5]

C=C(F)C(=O)OC(C(F)(F)F)C(F)(F)F
inactive: [1] | [2] | [3] | [4] | [5]

OCC(F)(OC(F)(F)C(F)(OC(F)(F)C(F)(F)C(F)(F)F)C(F)(F)F)C(F)(F)F (configuration not stated)
active: [1] 2.96 µM and 3.23 µM | [3] 2.03 µM and 1.97 µM | [4] 2.09 µM and 2.02 µM | [5] 5.05 µM and 3.37 µM
inactive: [2]

CC(C)CCCC(C)(C)O
inactive: [1] | [2] | [3] | [4] | [5]

O=C(O)C(F)(F)OC(F)(F)C(F)(F)OC(F)(F)C(F)(F)C(F)(F)C(F)(F)F
active: [5] 30 µM
inactive: [1] | [2] | [3] | [4] | [5]

C=CC(=O)OCC(CO)(COC(=O)C=C)COC(=O)C=C
active: [1] 0.333 µM | [2] 0.601 µM | [3] 0.0476 µM | [4] 0.0305 µM | [5] 2.13 µM

CCCCCCCCOC(=O)c1ccc(O)cc1
active: [6] 7.86 µM

CC(=O)C1=C(C)[C@@H]2C[C@@]3(C1)[C@H](C)CC[C@H]3C2(C)C
inactive: [6]

C#C[C@]1(O)CC[C@H]2[C@@H]3CCc4cc(O)ccc4[C@H]3CC[C@@]21C
active: [4] 5.51 µM | [5] 5.5 µM
inactive: [1] | [2] | [3] | [7] | [9]

Nc1ccc(N)c([N+](=O)[O-])c1
inactive: [1] | [2] | [4] | [5]

C=C(C)C(=O)OCCC(F)(F)C(F)(F)C(F)(F)C(F)(F)C(F)(F)C(F)(F)C(F)(F)C(F)(F)F
inactive: [1] | [2] | [3] | [4] | [5]
